Test results: PubChem BioAssay (NCI)
This is part of a sample that, as a whole, favours compounds with a hit. Of some 83,000 tested, about 20% had one in any assay.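 Step 1: grow cells in 96-well plates. Step 2: add test compound at a single concentration. Step 3: incubate 48 h. Step 4: record percent growth.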 A number with no mark means an inactive call. The source made the active and inactive calls. The calls were made as follows: active = growth percent below 10; inactive = the rest.

How the values were obtained:
Assay in all cases: NCI-60 one-dose screen, 48 h (100 = growth as untreated, 0 = no growth, -100 = all killed)
Settings in all cases: 10 µM unless noted
HCT-15 colon = test system: HCT-15 colon
HT29 colon = test system: HT29 colon
SNB-75 CNS = test system: SNB-75 CNS
SNB-19 CNS = test system: SNB-19 CNS
PC-3 prostate = test system: PC-3 prostate
SK-MEL-5 melanoma = test system: SK-MEL-5 melanoma
UACC-62 melanoma = test system: UACC-62 melanoma
LOX IMVI melanoma = test system: LOX IMVI melanoma
SK-MEL-28 melanoma = test system: SK-MEL-28 melanoma
SK-MEL-2 melanoma = test system: SK-MEL-2 melanoma
EKVX NSCLC = test system: EKVX NSCLC
SN12C renal = test system: SN12C renal
UO-31 renal = test system: UO-31 renal
TK-10 renal = test system: TK-10 renal
ACHN renal = test system: ACHN renal
CAKI-1 renal = test system: CAKI-1 renal
CCRF-CEM leukemia = test system: CCRF-CEM leukemia
MOLT-4 leukemia = test system: MOLT-4 leukemia
U251 CNS = test system: U251 CNS
A498 renal = test system: A498 renal

Compound | growth (HCT-15 colon) | growth (HT29 colon) | growth (SNB-75 CNS) | growth (SNB-19 CNS) | growth (PC-3 prostate) | growth (SK-MEL-5 melanoma) | growth (UACC-62 melanoma) | growth (LOX IMVI melanoma) | growth (SK-MEL-28 melanoma) | growth (SK-MEL-2 melanoma) | growth (EKVX NSCLC) | growth (SN12C renal) | growth (UO-31 renal) | growth (TK-10 renal) | growth (ACHN renal) | growth (CAKI-1 renal) | growth (CCRF-CEM leukemia) | growth (MOLT-4 leukemia) | growth (U251 CNS) | growth (A498 renal)
COc1ccc(OC)c(-c2cc(-c3ccc(Cl)cc3)c3c(N)c(C(=O)c4ccc(Cl)cc4)sc3n2)c1 | 106% | 91.1% | 73.6% | 103% | 81.4% | 107% | 92.2% | 98.3% | 105% | 94.2% | 93.8% | 101% | 75.4% | 102% | 97.4% | 88.5% | 88.7% | 103% | – | –
CCCCCOc1ccc(/C=N/Nc2cc(C)nc3ccc(Cl)cc23)cc1 | -93.8% (active) | -18.9% (active) | 41% | 16.9% | 9.76% (active) | 74.2% | – | -96.9% (active) | -85.8% (active) | 93.1% | 66.7% | -88.1% (active) | -99.6% (active) | -22.5% (active) | -73.5% (active) | 28.7% | 1.69% (active) | -38.9% (active) | -75% (active) | –
NS(=O)(=O)c1ccc(Cn2c(SCC(=O)N/N=C/c3ccccc3O)nc3ccccc3c2=O)cc1 | 75% | 86.3% | 84.3% | 55.6% | 67.9% | 58.1% | – | 16.1% | 57.7% | 36.6% | 60.1% | 56.2% | 61% | 53.8% | 72.3% | 54.2% | 23.2% | 20.8% | 43.1% | –
O=C1C=CC(=O)N1c1cccc(Cl)c1 | 101% | 85.9% | 115% | 118% | 89.2% | 106% | 105% | 102% | 108% | 116% | 108% | 126% | 104% | 68.2% | 98.4% | 79.4% | 55.4% | – | – | 94.6%
C=C(C)[C@@H]1CC[C@]2(C(=O)N3CCN(C)CC3)CC[C@]3(C)[C@H](CC[C@@H]4[C@@]5(C)C/C(=C/c6ccncc6)C(=O)C(C)(C)[C@@H]5CC[C@]43C)[C@@H]12 | 35.8% | 15.8% | 87.9% | 64.2% | 23.7% | 59.8% | 71% | 55.9% | 76.9% | 64.6% | 77.3% | 47.1% | 48% | 89.4% | 60.9% | 71.1% | 24.7% | 3.16% (active) | – | –
CCOC(=O)c1nc2c3ccccc3ccn2c1C(=O)OCC | 99.7% | 105% | 36.8% | 89.2% | 110% | 98.2% | 87.5% | 98.6% | 113% | 112% | 76.9% | 95.4% | 96.4% | 102% | 99.5% | 94.8% | 96.1% | 95.4% | – | 109%
CC(=O)c1ccc(NS(=O)(=O)c2cccc(C(=O)Nc3ccc(Br)cc3)c2)cc1 | 68.2% [25 µM] | 87.4% [25 µM] | 78.3% [25 µM] | 60.4% [25 µM] | 60.4% [25 µM] | -19.8% [25 µM] (active) | 26.5% [25 µM] | 62.7% [25 µM] | 77.9% [25 µM] | 41% [25 µM] | 34.2% [25 µM] | 64.7% [25 µM] | 53.8% [25 µM] | 91.3% [25 µM] | 73.3% [25 µM] | 52.8% [25 µM] | 61.6% [25 µM] | 53.7% [25 µM] | – | –
CC(=O)OC[C@]12CC[C@@H](C(=O)CBr)[C@@H]1[C@H]1CC[C@@H]3[C@@]4(C)CC[C@H](OC(C)=O)C(C)(C)[C@@H]4CC[C@@]3(C)[C@]1(C)CC2 | 97.1% | 91.8% | 84.4% | – | 75.8% | 75.1% | 84.9% | -69.6% (active) | 99.8% | 92.3% | 107% | 87% | 90.7% | 108% | 98.8% | 77.4% | -17.4% (active) | -5.01% (active) | 96.7% | 121%
COc1ccc2[nH]c(O)c(/C=c3/cc4c(c(-c5ccc(F)cc5)n3)=Nc3ccccc3-4)c2c1 | 26.7% | -29.8% (active) | 82.6% | – | 85% | 72.1% | 90.2% | 68.9% | 93.9% | 103% | 74.1% | 88.6% | 72.5% | 107% | 92.2% | 87% | – | – | 66.3% | 70.2%
N#CC1=C(N)Oc2c(cnn2-c2ccc([N+](=O)[O-])cc2[N+](=O)[O-])C1c1ccccc1 (stereo not drawn) | 93.2% | 110% | 86.5% | – | 105% | 97.1% | 93% | 102% | 106% | 110% | 90.6% | 101% | 79.9% | 99.4% | 103% | 90.6% | 79.7% | – | 102% | 50.7%
O=S(=O)(NCCNc1nccc(-c2c(-c3cccc(O)c3)nc3occn23)n1)c1ccc(Cl)cc1 | 113% | 62.9% | 109% | – | 96.5% | 52.2% | 19.2% | 72.3% | 48.2% | 83.4% | 125% | 100% | 110% | 143% | 98.5% | 79.6% | 106% | 103% | 110% | –
O=S(=O)(NCCNc1nccc(-c2c(-c3cccc(O)c3)nc3occn23)n1)c1cccc(F)c1 | 95.5% | 51.2% | 80.6% | – | 86.8% | 46.4% | 14% | 64.8% | 50.1% | 61.1% | 97.1% | 76.6% | 92.7% | 136% | 78% | 71.6% | 91.7% | – | 98.3% | –
CCN(CC)CC[n+]1cc2cc(OC)c(OC)cc2c2ccc3cc4c(cc3c21)OCO4 | 32.9% | -50.1% (active) | 3.63% (active) | – | 3.91% (active) | -68.3% (active) | 31.7% | -85.8% (active) | 22.7% | 14.8% | 17.5% | 3.54% (active) | 8.71% (active) | 12.2% | 8.72% (active) | 26.5% | 1.03% (active) | – | -38.2% (active) | –
